Our source for the max response and Potency values is PubChem BioAssay AID651814 (National Center for Advancing Translational Sciences (NCATS), 2012).

In all, about 2,100 compounds went through this assay and about 590 (28%) were called active. Inconclusive results (about 42%) are left out. Calls come from the whole dose curve; as a rule, active = well fitted inhibition curve with a large enough effect; inconclusive = small, poorly fitted or top-dose-only effect; inactive = flat fitted curve, though single readings scatter. The list shows a part of the results.
Potency is the fitted concentration of half-maximal effect.

Sequence of DNA dC->dU-editing enzyme APOBEC-3F (Homo sapiens) (Q8IUX4 whole entry, looked up): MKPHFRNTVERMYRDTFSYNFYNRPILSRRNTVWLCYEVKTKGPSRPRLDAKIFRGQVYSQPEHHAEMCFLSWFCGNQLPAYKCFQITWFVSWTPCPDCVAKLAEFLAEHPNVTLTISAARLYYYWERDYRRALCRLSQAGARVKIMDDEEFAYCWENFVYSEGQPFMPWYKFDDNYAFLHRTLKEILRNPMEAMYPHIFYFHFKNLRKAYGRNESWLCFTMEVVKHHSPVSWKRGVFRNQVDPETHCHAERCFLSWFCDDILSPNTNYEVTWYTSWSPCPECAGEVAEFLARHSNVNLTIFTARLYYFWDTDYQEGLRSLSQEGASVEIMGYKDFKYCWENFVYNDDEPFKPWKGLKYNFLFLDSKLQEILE

This assay has as its target DNA dC->dU-editing enzyme APOBEC-3F (Homo sapiens) (UniProt Q8IUX4). Kind of assay: qHTS for inhibitors of Vif-A3F interactions: Cherry picks.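 For max response: % of control where 0% means no effect; active compounds raise eYFP fluorescence by blocking Vif-driven A3F loss.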 Note: nearly all actives have a fitted effect of over 70% in size. As to conditions: HeLa A3F-eYFP + Vif (tagged APOBEC3F with the HIV-1 protein that degrades it), eYFP fluorescence, 24 h. The method, boiled down:
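Read-out: yellow fluorescence (ex 488 nm, em 500-530 nm) by laser-scanning cytometer after 24 h compound exposure, several concentrations, at 37 deg C. Cells: HeLa line stably co-expressing Vif and C-terminally eYFP-tagged A3F; MG132 served as positive control.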
`Cc1cccc(C(=O)Nc2nnc(C3=COCCO3)o2)c1`: the max response was 0.472% (inactive).

For `O=C(Nc1ccc([N+](=O)[O-])cc1)C(Cc1ccccc1)N1C(=O)c2cccc3cccc(c23)C1=O` (stereo unspecified), the Potency is 12.5 µM (active).

On to `C=CCSc1nnc(C)c(/C=C/Nc2ccc(Cl)cc2)n1`, for which the Potency was 20.6 µM (active).

Regarding `CCCCCCc1cc2cc(-c3nnc(-c4ccccc4OC)o3)c(=O)oc2cc1O`, the Potency was 2.8 µM (active).

Turning to `CC(C)c1ccc(NC(=O)Nc2cnccn2)cc1`, the max response was -23.5% (inactive).

With `Cc1ccc(-c2cn3nc(-c4ccccc4)c(-c4ccccc4)nc3n2)cc1`, the Potency was 18.4 µM (active).

Turning to `COc1ccc2nc(C)cc(SCC(=O)N/N=C/c3cccc4ccccc34)c2c1`, the Potency is 11.2 µM (active).

For the compound `COc1ccccc1/C=N/NC(=S)Nc1cccnc1`, the max response is -4.95% (inactive).

Consider `COc1cc(/C=C2\C(=N)N3N=C(S(C)(=O)=O)SC3=NC2=O)ccc1OC(=O)c1ccco1`, for which the max response was 3.53% (inactive).

Take `Cc1c2ccccc2nc2c(F)c(NC(C)C)c(F)c(F)c12`: the Potency is 6.51 µM (active).

With `CN(C)C(=O)c1cccc(-c2cnc3c(NC=O)cc(-c4ccccc4F)cn23)c1`, the max response is -4.66% (inactive).

For the compound `CCCN1C(=O)/C(=C/C=C2\N(CC)c3ccccc3C2(C)C)SC1=S`, the Potency is 1.77 µM (active).

`Cc1ccc(C2C(C(=O)c3cccs3)=C(O)C(=O)N2c2nnc(C)s2)cc1` (stereo unspecified): the Potency is 19.8 µM (active).

With `Cc1onc(-c2c(F)cccc2Cl)c1C(=O)O/N=C(\N)c1ccc([N+](=O)[O-])o1`, the max response was -3.32% (inactive).

For `Cc1ccc(S(=O)(=O)Nc2cc(Cl)c(O)c3ncccc23)cc1`, the max response is -26.9% (inactive).

Regarding `COc1cccc(-c2ccc3c(N)c(C(=O)c4ccc(Cl)cc4)sc3n2)c1`, the Potency is 18.4 µM (active).

In the case of `CCOc1ccc(C2CC(c3c(O)c4ccccc4oc3=O)=NN2c2ccccc2)cc1OC` (stereo unspecified), the Potency was 13 µM (active).

With `COc1ccc(CN(C(C)=O)c2cccc(C)c2C)cc1`, the max response was -29.4% (inactive).

On to `O=C(COC(=O)C12CC3CC(CC(Cl)(C3)C1)C2)N1CCCCC1`, for which the max response is 1.53% (inactive).

Take `O=C(Nc1cc(Cl)cc2c1-c1ccc(Cl)cc1C2O)C(Cl)Cl` (stereo unspecified): the max response was -15.3% (inactive).

Take `COc1cccc(/C=N/n2c(C3CCCCC3)n[nH]c2=S)c1O`: the max response was 2.43% (inactive).

Turning to `c1ccc2[nH]c(NN=C3CCCCCC3)nc2c1`, the max response is 2.02% (inactive).

Turning to `CCN(CC)C(=O)c1sc2nc(-c3cccs3)cc(-c3ccc(Cl)cc3)c2c1N`, the Potency was 15.8 µM (active).

Take `C[N+](C)(C)CCC(=O)N1C/C(=C/c2ccccc2)C(=O)/C(=C\c2ccccc2)C1`: the max response was -12.6% (inactive).

Turning to `COc1ccccc1NS(=O)(=O)c1cc([N+](=O)[O-])ccc1N/N=C/c1sc(N2CCOCC2)nc1-c1ccccc1`, the Potency was 2.06 µM (active).

As to `CSc1nsc(/C=C/Nc2ccc(C)cc2)c1C#N`, the Potency was 15.8 µM (active).

As to `N#C/C(=C/c1ccc(N2CCCCCC2)o1)c1ccc(Cl)cc1`, the Potency was 3.66 µM (active).

Consider `S=C(NC1CCCCC1)N(CCc1ccccc1)CCc1ccccc1`, for which the max response was -2.16% (inactive).

Regarding `CN(C)c1ccc(/C=C2\SC(N3CCCCC3)=NC2=O)cc1`, the Potency is 16.4 µM (active).

In the case of `Cc1cccn2c(=O)c3cc(C#N)c(=NC(=O)c4cccs4)n(CCCOC(C)C)c3nc12`, the max response was -23.5% (inactive).

For `COC(=O)[C@@H]1Cc2c([nH]c3ccccc23)C(C)(C)N1C(=O)CCl`, the max response is -14.3% (inactive).

Take `CSc1ccccc1NC(=O)COC(=O)/C=C/c1ccco1`: the max response is -23.1% (inactive).

As to `N#CC1CC(c2ccccc2)Nc2cc(Cl)ccc2N1` (stereo unspecified), the max response was -26.3% (inactive).

`Cc1cc(NC(=O)/C(C#N)=C/c2ccc(-c3ccc(SC(F)F)cc3)o2)n(-c2ccccc2)n1`: the Potency was 3.66 µM (active).

For the compound `COCCCN(C(C)=O)c1nc(-c2ccc(OC)cc2)cs1`, the max response is -29.1% (inactive).

As to `CS(=O)(=O)N(CC(=O)N1CCN(Cc2ccccc2)CC1)c1ccccc1F`, the max response is 0.272% (inactive).

For `CCOc1ccc(Br)cc1C(=O)Nc1ccc(C(=O)NCC(C)C)cc1`, the max response is -8.08% (inactive).

As to `CCCCN(CCC(=O)O)c1ccc(/C=C/c2ccnc3ccccc23)cc1`, the Potency is 18.4 µM (active).

As for `COc1ccc2nc3ccccc3nc2c1NC(=O)c1ccc(Cl)cc1Cl`, the Potency is 3.53 µM (active).

Take `Cc1cc(C(F)(F)F)c2c(N)c(C(=O)Nc3cc(C)on3)sc2n1`: the max response is -20.9% (inactive).

For the compound `CCN(CC)c1ccc(/C=N/NC(=S)NC)c(O)c1`, the max response is -6.91% (inactive).

As for `Cn1cccc1/C=C1\SC(=Nc2cccc(O)c2)NC1=O`, the Potency was 15.8 µM (active).

With `Cc1cccc2cc3c(N)c(C(=O)N4CCc5ccccc54)sc3nc12`, the Potency is 6.51 µM (active).

Turning to `COc1ccc(N=Cc2oc3ccc4ccccc4c3c2O)cc1`, the Potency was 5.17 µM (active).

In the case of `O=C(NCc1ccccc1C(F)(F)F)c1cccc2c1C(=O)c1ccc(N3CCC(N4CCCCC4)CC3)cc1S2(=O)=O`, the Potency was 16.4 µM (active).

As for `CO/N=C/c1ccc(OC)c(Oc2nc(OC)cc(OC)n2)c1`, the max response was -21.4% (inactive).

Take `COC(=O)C1=COC(C)C2CN3CCc4c([nH]c5cc(OC)c(OC)cc45)C3CC12` (stereo unspecified): the max response was -8.29% (inactive).

For `CCN(CC)c1ccc(/C=C2\C(=N)N3N=C(CC(=O)N4CCOCC4)SC3=NC2=O)cc1`, the Potency was 0.396 µM (active).

In the case of `CCSC1=NSC2=NC(=O)/C(=C\c3coc4ccccc4c3=O)C(=N)N12`, the Potency is 18.4 µM (active).

`Cc1cc(C)c(NC(=O)Cn2c(=O)n(Cc3ccc(C(=O)NCc4ccco4)cc3)c(=O)c3sccc32)c(C)c1`: the Potency is 14.6 µM (active).

`CSCC[C@H](NC(=O)[C@H](Cc1ccccc1)n1c(=O)[nH]c2ccccc2c1=O)C(=O)N1CCC[C@@H]1C(=O)O`: the max response is 1.14% (inactive).

Consider `N#CC(=Cc1ccccn1)c1nc(-c2ccc(Cl)cc2)cs1`, for which the Potency is 15.8 µM (active).

In the case of `CC1(C(=O)NCc2cccs2)Cc2c(-c3ccc(C(N)=O)cc3)ccnc2O1` (stereo unspecified), the max response is -27% (inactive).

As to `CCN(CCCN(C)C)c1ccc(/C=C/c2ccnc3ccccc23)cc1`, the Potency was 18.4 µM (active).

For the compound `Cc1ccc(Cn2c(SCc3ccc(C(=O)NC4CCCC4)cc3)nc3ccncc32)cc1`, the max response is -0.957% (inactive).

With `O=C1/C(=C/c2ccc(O)cc2)SC(=S)N1Cc1cccnc1`, the max response was -10.2% (inactive).

Regarding `NC(=O)c1c(NC(=O)c2ccccc2)sc2c1CCN(Cc1ccccc1)C2`, the Potency was 14 µM (active).

Regarding `O=C(Cn1cnc2c(cnn2-c2ccc(F)cc2)c1=O)NCc1ccco1`, the max response was -25.6% (inactive).

As to `COc1ccc(-c2cc(NC(C)=O)c3ncc(-c4cc(OC)c(OC)c(OC)c4)n3c2)cn1`, the Potency was 4.98 µM (active).

As for `C/C(CCc1ccc2c(c1)OCO2)=N\NC(=S)NC(C)C`, the max response is -2.82% (inactive).

As for `CCC(=O)Nc1nc2ccc(NC(=O)c3cc(OC)c(OC)c(OC)c3)cc2s1`, the max response was -4.22% (inactive).
